# Reference: PubChem BioAssay (NCATS)
# Results filed as inconclusive are left out. The source made the active and inactive calls. Calls follow the shape of the dose curve; as a rule, active = well fitted inhibition curve with a large enough effect; inconclusive = small, poorly fitted or top-dose-only effect; inactive = flat fitted curve, though single readings scatter. Where a SMILES comes first, the peptide text is derived from it. The star is where a group is joined. βNA = c1ccc2cc(N*)ccc2c1; Cbz = O=C(OCc1ccccc1)*; CH2F = FC*
# Test: P-glycoprotein substrates identified in KB-8-5-11 adenocarcinoma cell line, qHTS therapeutic library screen (AID 1346987); also: nearly all actives have a fitted effect of over 65% in size
# Conditions: KB-8-5-11 (P-gp overexpressing) viability, CellTiter-Glo, 72 h; series mostly up to 44.5 µM; activity change, negative = cytotoxicity: at the top concentration
# Summary of the method: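 Steps: plate 500 KB-8-5-11 cells/well in DMEM + 10% FCS (colchicine removed); pin compounds in dose-response; incubate 72 h, 37 degree C, 5% CO2; add CellTiter-Glo, 5 min; read luminescence.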
# % is scaled to controls: 0 for no effect and ±100 for the full control effect.
Structure (SMILES),"activity change, negative = cytotoxicity",outcome
CC(=O)OC1CC(=O)C2(C)C3CC4=C(OC(C)CC4=O)OC3(C)CCC2C1(C)C (centres undefined),8.19% [at 17.3 µM] (inactive),–
CC(C)CC(NC(=O)OCc1ccccc1)C(=O)NC(CC(C)C)C(=O)NC(CCC(=O)O)C(=O)Nc1ccc2ccccc2c1 (stereo not drawn) (Cbz-Leu-Leu-Glu-βNA; configuration not given here),–,inactive
FC(F)(F)Oc1ccc(-c2ccc3nnc(C(F)(F)F)n3c2)cc1,-16.8% (inactive),–
COc1cccc(OC)c1-c1nc(C(=O)N[C@@H](CC(C)C)C(=O)O)cn1-c1ccnc2cc(Cl)ccc12,–,inactive
C=C1C2(C)CC3C4(C)C=CC(=O)OC(C)(C)C4CCC3(C)C1(C(=O)OC)C(=O)C(C)(O)C2=O (centres undefined),–,inactive [at 17.3 µM]
COC(=O)CC[C@H](NC(=O)[C@H](CC(C)C)NC(=O)OCc1ccccc1)C(=O)N[C@@H](Cc1cnc[nH]1)C(=O)N[C@@H](CC(=O)OC)C(=O)CF (Cbz-LE(OMe)HD(OMe)-CH2F),6.58% [at 9.29 µM] (inactive),–
C=C(CC/C=C(\C)C(=O)O)C1(O)CC=C(C)CC1 (centres undefined),–,inactive
COC(=O)C1=CO[C@@H](O[C@@H]2O[C@H](CO[C@@H]3O[C@H](CO)[C@@H](O)[C@H](O)[C@H]3O)[C@@H](O)[C@H](O)[C@H]2O)[C@@H]2C(CO)=CC[C@H]12,9.02% [at 17.3 µM] (inactive),–
C[C@@H]1O[C@@H](O[C@H]2[C@H](O)[C@@H](O)[C@H](OC[C@H]3O[C@@H](OC(=O)[C@]45CCC(C)(C)C[C@H]4C4=CCC6[C@@]7(C)C[C@@H](O)[C@H](O)[C@@](C)(CO)C7[C@H](O)C[C@@]6(C)[C@]4(C)CC5)[C@H](O)[C@@H](O)[C@@H]3O)O[C@@H]2CO)[C@H](O)[C@H](O)[C@H]1O (some centres undefined),–,inactive [at 9.29 µM]
NC1(c2ccc(NC(=O)c3ccnc(-c4cc(C(=O)O)ccn4)c3)cc2)CC1,–,inactive
C/C(=C\C(=O)C[C@@]12C(=O)O[C@]3(C)CC[C@H]1C[C@H]23)C(N)=O,–,inactive
COc1ccc(O[C@@H]2O[C@H](CO)[C@@H](O)[C@H](O)[C@H]2O)cc1OC,3.47% (inactive),–
CC(C)C1NC(=O)C2CCCN2C1=O (centres undefined),1.69% (inactive),–
COc1cccc(OC)c1-c1ccc(C[C@H](NC(=O)c2c(Cl)cccc2Cl)C(=O)O)cc1,–,inactive
C=CC(C)(O)CC/C=C(\C)C(=O)O[C@@H]1[C@@H](O)[C@H](OC(C)(C=C)CC/C=C(\C)C(=O)O[C@@H]2O[C@H](CO)[C@@H](O)[C@H](O)[C@H]2O)O[C@H](CO)[C@H]1OC(=O)/C(C)=C/CCC(C)(O)C=C (some centres undefined),2.84% [at 9.29 µM] (inactive),–
C=C(CCO[C@@H]1O[C@H](CO)[C@@H](O)[C@H](O)[C@H]1O)C(=O)O,–,inactive
CC(=O)OC1C(CO)OC(O[C@H]2[C@H](OC(=O)[C@]34CCC(C)(C)C[C@H]3C3=CCC5[C@@]6(C)CC[C@H](O[C@@H]7O[C@H](C(=O)O)[C@@H](O)[C@H](O[C@@H]8OC[C@@H](O)[C@H](O)[C@H]8O)[C@H]7O[C@@H]7O[C@H](CO)[C@H](O)[C@H](O)[C@H]7O)[C@@](C)(C=O)C6CC[C@@]5(C)[C@]3(C)C[C@H]4O)O[C@H](C)[C@H](OC3OC(C)C(OC4OCC(O)C(O)C4O)C(O)C3O)[C@@H]2O)C(O)C1O (some centres undefined),1.85% [at 9.29 µM] (inactive),–
CC1(C)[C@@H]2CC=C(CO[C@@H]3O[C@H](CO[C@@H]4OC[C@H](O)[C@H](O)[C@H]4O)[C@@H](O)[C@H](O)[C@H]3O)[C@H]1C2,–,inactive [at 17.3 µM]
C[C@@H]1[C@H](O)[C@@H]2OC(=O)C3=C2[C@H](CCC3)[C@@]12C[C@@H](c1ccoc1)OC2=O,2.44% (inactive),–
COC(=O)C1=CO[C@@H](O[C@@H]2O[C@H](CO)[C@@H](O)[C@H](O)[C@H]2O)[C@@H]2[C@@H](C)[C@@H](OC(=O)/C=C/c3ccccc3)[C@@H](O)[C@H]12,–,inactive [at 17.3 µM]

Structure (SMILES),"activity change, negative = cytotoxicity",outcome
COc1cc(O)cc2c1C(=O)OC(C)CCCCCCC2 (centres undefined),-1.32% (inactive),–
CC(=O)OC1CC2(C)C(CCC(C)C23Cc2c(O)cc4c(c2O3)CNC4=O)C(C)(C)C1O (centres undefined),–,inactive [at 17.3 µM]
C=C[C@H]1[C@H](O[C@@H]2O[C@H](CO)[C@@H](O)[C@H](O)[C@H]2O)OC=C(C(=O)OC)[C@H]1CC=O,–,inactive
C[C@]12CC/C(=N\OCC(=O)O)C=C1CC[C@@H]1[C@@H]2[C@@H](O)C[C@@]2(C)[C@H]1CC[C@]2(O)C(=O)CO,–,inactive
CCC12CCCN3CCc4c(n(c5ccccc45)C(O)C1)C32 (centres undefined),9.8% (inactive),–
C=C1CC[C@H]2[C@@](C)(CCC(OC3OC(CO)C(O)C(O)C3O)[C@@]2(C)CO)C1C(=O)CC1=CCOC1=O (some centres undefined),2.04% [at 17.3 µM] (inactive),–
NC[C@@H]1O[C@@H](O[C@@H]2[C@@H](O[C@@H]3O[C@H](CO)[C@@H](O)[C@H]3O)[C@H](O)[C@@H](N)C[C@H]2N)[C@@H](N)[C@H](O)[C@H]1O,–,inactive [at 9.29 µM]
COC(=O)C1=COC(O[C@@H]2O[C@H](CO)[C@@H](O)[C@H](O)[C@H]2O)[C@@H]2[C@@](C)(O)[C@@H](OC(=O)/C=C/c3ccccc3)C[C@]12O (some centres undefined),0.85% [at 17.3 µM] (inactive),–
C/C=C1/[C@H](O[C@@H]2O[C@H](CO)[C@@H](O)[C@H](O)[C@H]2O)OC=C(C(=O)OC)[C@H]1CC(=O)OCCc1ccc(OC(=O)C[C@@H]2C(C(=O)OC)=CO[C@@H](O[C@@H]3O[C@H](CO)[C@@H](O)[C@H](O)[C@H]3O)/C2=C/C)cc1,6.56% [at 9.29 µM] (inactive),–
CCC/C=C/C=C/C1CC(O)C(O)C(=O)C1CO (centres undefined),3.35% (inactive),–
COCCCc1sc(-c2ccccc2)nc1C(=O)Nc1ccccc1-c1nc2cc(CN3CCCC3)cnc2s1,-10.1% [at 17.3 µM] (inactive),–
COc1cc2nc(=NC(=O)c3cccnc3)n3c(c2cc1OC)NCC3,-6.43% (inactive),–
C#CCCCn1cc(-c2cccc3c2N[C@@H](C)CC(=O)N3)cn1,-25.3% (inactive),–
CC(C)=CCC/C(C)=C/CO[C@@H]1O[C@H](CO[C@@H]2O[C@@H](CO)[C@H](O)[C@H]2O)[C@@H](O)[C@H](O)[C@H]1O,2.32% [at 17.3 µM] (inactive),–
C=C1C(OC(C)=O)CCC2(C)CC3(O)OC(=O)C(C)=C3CC12 (centres undefined),-1.64% (inactive),–
CC(=O)c1ccc(O[C@@H]2OC[C@@H](O)[C@H](O)[C@H]2O[C@]2(CO)O[C@H](CO)[C@@H](O)[C@@H]2O)c(O)c1,4.09% [at 17.3 µM] (inactive),–
CCN1CCN(C(=O)N[C@@H](C(=O)N[C@@H]2C(=O)N3[C@@H]2SC(C)(C)[C@@H]3C(=O)O)c2ccccc2)C(=O)C1=O,–,inactive
Cc1cn(C[C@H](N)C(=O)O)c(=O)n(Cc2ccsc2C(=O)O)c1=O,–,inactive
C=C1[C@H]2CCC3[C@]4(C)CCC[C@@](C)(C(=O)O)C4CC[C@]3(C2)[C@H]1OC(C)=O (some centres undefined),–,inactive
